From PubChem BioAssay
USP28 inh = inhibitors of human USP28 deubiquitinase | AID 1645857, 2021 | purified USP28, Ub-rhodamine cleavage fluorescence, 30 min | 3% of 47,000 active | inhibition, % at 25 µM
Target sequence (Q96RU2 whole entry, looked up): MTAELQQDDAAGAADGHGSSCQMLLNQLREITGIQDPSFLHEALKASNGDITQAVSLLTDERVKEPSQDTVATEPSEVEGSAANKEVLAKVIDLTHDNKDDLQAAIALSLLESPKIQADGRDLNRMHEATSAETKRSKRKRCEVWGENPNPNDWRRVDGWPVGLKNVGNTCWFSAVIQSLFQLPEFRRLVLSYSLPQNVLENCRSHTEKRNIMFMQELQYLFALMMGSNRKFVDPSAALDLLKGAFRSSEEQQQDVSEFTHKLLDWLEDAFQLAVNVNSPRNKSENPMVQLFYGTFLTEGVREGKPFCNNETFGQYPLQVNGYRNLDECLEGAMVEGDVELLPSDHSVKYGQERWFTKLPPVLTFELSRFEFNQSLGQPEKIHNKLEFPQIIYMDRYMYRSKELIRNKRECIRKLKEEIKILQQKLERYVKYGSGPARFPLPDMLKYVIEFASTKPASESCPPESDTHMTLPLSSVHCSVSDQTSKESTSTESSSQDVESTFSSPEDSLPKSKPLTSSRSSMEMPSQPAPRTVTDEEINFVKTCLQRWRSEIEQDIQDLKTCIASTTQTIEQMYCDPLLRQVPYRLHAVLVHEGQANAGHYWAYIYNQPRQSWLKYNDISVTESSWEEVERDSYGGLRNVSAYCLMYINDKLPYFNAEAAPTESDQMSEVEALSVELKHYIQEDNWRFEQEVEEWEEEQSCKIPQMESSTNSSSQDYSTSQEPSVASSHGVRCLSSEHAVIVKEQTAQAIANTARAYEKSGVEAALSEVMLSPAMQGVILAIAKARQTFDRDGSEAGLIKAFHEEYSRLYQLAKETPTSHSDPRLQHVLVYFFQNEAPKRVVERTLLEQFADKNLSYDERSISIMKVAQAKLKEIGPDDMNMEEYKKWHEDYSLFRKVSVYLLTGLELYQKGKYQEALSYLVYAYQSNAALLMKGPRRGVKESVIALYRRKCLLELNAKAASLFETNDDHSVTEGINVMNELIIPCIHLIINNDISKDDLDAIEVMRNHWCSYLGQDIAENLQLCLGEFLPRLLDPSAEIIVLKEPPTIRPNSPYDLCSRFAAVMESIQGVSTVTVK
USP17 block = inhibitors of human USP17 deubiquitinase | Ubiquitin carboxyl-terminal hydrolase 17-like protein 5 (Homo sapiens), A8MUK1 | purified USP17, Ub-rhodamine cleavage fluorescence, 3 h | inhibition, % at 50 µM | 6.5% of 47,000 active | AID 1645855, 2021
USP8 block = inhibitors of human USP8 deubiquitinase | Ubiquitin carboxyl-terminal hydrolase 8 (Homo sapiens), P40818 | purified USP8, Ub-rhodamine cleavage fluorescence, 30 min | inhibition, % at 20 µM | 4.2% of 47,000 active
USP30 block = inhibitors of human USP30 deubiquitinase; Ubiquitin carboxyl-terminal hydrolase 30 (Homo sapiens), Q70CQ3; purified USP30, Ub-rhodamine cleavage fluorescence; inhibition, % at 25 µM; 5.3% of 47,000 active
USP10 inh = inhibitors of human USP10 deubiquitinase; Ubiquitin carboxyl-terminal hydrolase 10 (Homo sapiens), Q14694; purified USP10, Ub-rhodamine fluorescence, 60 min; inhibition, % at 20 µM; 1.1% of 47,000 active; AID 1645856, 2021
Large screens that a line does not name were inactive. Only some compounds are listed: those with a hit (about 14% of all), similar ones and a draw of the others. Cut-off read from the data, not from the text of the source: active = inhibition above about 30%; inactive = the rest.

CCn1c(=O)[nH]c2ccc(Br)cc2c1=O	none
CC(C)(C)c1cc(C[C@@H]2C[C@H](NC(=O)N3CCOCC3)C2(C)C)no1	USP17 block 39, USP30 block 69
COc1ccccc1CC(=O)Nc1cc(S(=O)(=O)N2CCOCC2)ccc1N1CCOCC1	none
Cc1ccc(C)c(CN2C(=O)c3ccccc3S(=O)c3ccc(C(=O)NCCc4ccccc4)cc32)c1 (centres undefined)	USP30 block 38
CCc1cc(OCC(=O)NC(c2ccccc2)c2ccccc2)ccc1Cl	none
CCN1CCN(S(=O)(=O)c2cc(-c3nnc(C4CC4)o3)co2)CC1	none
O=C(Nc1ccc(N2CCN(C3CCCC3)C2=O)nc1)C1CCCC1	none
Fc1ccc(-c2nc(C3CC3)ncc2-c2nnnn2-c2ccccc2)c(F)c1	none
O=C(CCc1nc2sc3c(c2c(=O)[nH]1)CCCCC3)NCc1ccc2c(c1)OCO2	none
O=C(CC(NCc1ccco1)C(=O)O)Nc1cccc(Cl)c1Cl (centres undefined)	USP30 block 31.9
COc1cc(OC)c(C(=O)OCC(=O)Nc2ccc(S(=O)(=O)N3CCCCC3)cc2)cc1OC	none
O=C(Nc1ccccc1)c1noc2c1CCc1sccc1-2	USP17 block 36.8
Cc1ccc(CN2C[C@@H]3c4nc(N(C)C)ncc4CS(=O)(=O)[C@@H]3C2)cc1	USP30 block 30.5
COc1ccc(-c2ncc3c(=O)n(Cc4cccnc4)c(=O)n(C)c3n2)cc1	USP30 block 35.8
O=c1c(-c2ccc(O)cc2)coc2c(Cl)c(O)c(Cl)c(O)c12	none
COc1ccc(Cl)cc1NC(=O)c1nc(-c2cn(-c3ccccc3)nn2)no1	USP8 block 99, USP10 inh 32
COc1ccc(CN2C[C@@H]3OCC(=O)N(CC(N)=O)[C@@H]3C2)cc1	none
CCC(C)c1ccc(N(C(=O)c2ccco2)C(C(=O)NC2CCCC2)c2ccc(N3CCOCC3)cc2)cc1 (centres undefined)	USP30 block 48
COc1ccc(C(=O)N(CC2CCCO2)c2nc(-c3ccccc3)cs2)cc1 (centres undefined)	none
COc1cc(-c2c(NC(=O)c3ccc([N+](=O)[O-])cc3)n(C)c3ccccc3c2=O)cc(OC)c1OC	USP30 block 31
Cc1cc(NCC2CC2)n2nc(Nc3cc(Cl)ccc3C)nc2n1	USP17 block 71, USP30 block 31
Cn1cncc1-c1nnc([C@H]2CCN(Cc3cccc(C#N)c3)C2)o1	none
CCOC(=O)N1CCC(NC(=O)Cn2ccc3ccccc32)CC1	none
O=C(c1ccc(-n2cccn2)nc1)N1C[C@@H](O)[C@H](N2CCCC2)C1	none
CCC1=C(c2ccc(C)cc2)S(=O)(=O)NC1=NCC(=O)NC(C)c1ccccc1 (centres undefined)	USP17 block 54
Cc1ccc(NC(=O)Cn2nc3ccc(C(=O)NCc4ccccc4)cn3c2=O)cc1F	USP17 block 71.8, USP8 block 41.1
Nc1nc(/C=C/c2ccc(Cl)cc2)nc(-c2ccccc2O)n1	USP17 block 36
CCCCNc1ncnc2c1sc1nc(CCC)c3c(c12)CCC3	USP17 block 53.6 (no result: USP28 inh, USP30 block)
c1cc(N2CCOCC2)ncc1-c1noc(CN2CCCCCC2)n1	none
CC(=O)c1cccc(NC(=O)c2ccc(-c3csc(C)n3)cc2)c1	USP17 block 53
O=C(Nc1cc(Cl)ccc1O)c1ccc(Cn2cnc3ccccc3c2=O)cc1	USP17 block 45
Nc1cc(-c2cncnc2C2CCNC2)ccn1 (centres undefined)	none
CC(=O)c1c(C)oc2c1cc(OC(=O)c1ccccc1)c1ccccc12	none
C=C1CCC2[C@](C)(CCC[C@]2(C)C(=O)OC)[C@H]1CCc1ccoc1CNC(C)C (some centres undefined)	none
COc1ccc(Sc2nc3ccccc3n3cnnc23)cc1	USP8 block 79
CC1CCN(S(=O)(=O)c2ccc3[nH]cc(C(=O)NCc4ccco4)c(=O)c3c2)CC1	USP17 block 55
COc1ccc(-c2cc(-c3ccc(F)cc3)[nH]c(=O)c2C#N)cc1	USP8 block 58, USP30 block 79, USP10 inh 40 (no result: USP17 block)
COc1ccc2[nH]c3c(c2c1)CCN1C(=O)N(c2ccccc2C(=O)NCc2ccccc2)C(=O)[C@]31C	USP17 block 61.0
COCCN1Cc2c(C(=O)Nc3ccccc3)ncn2-c2ccccc2S1(=O)=O	none
Cc1ccc(NC(=O)Nc2ccc(C)n(CC(=O)Nc3cccc(C)c3)c2=O)cc1	USP8 block 94, USP10 inh 53
CC(C)(C)c1cc(NC(=O)C2CCCO2)no1 (centres undefined)	none
COc1ccc(CNC(=O)COc2ccccc2-c2nnc(-c3ccccc3)o2)c(OC)c1	none
CC(=O)NC(Cc1ccc(F)c(F)c1)C(=O)NC1CCN(C(=O)C2CC2)CC1 (centres undefined)	none
Cc1nc(-c2ccc(C(=O)Nc3ccc(F)cc3)cc2)cs1	USP8 block 65, USP30 block 33
Cc1ccc(C)c(S(=O)(=O)N2CCN(c3ccc4nnc(-c5ccco5)n4n3)CC2)c1	USP28 inh 45.9, USP17 block 63.5, USP8 block 76.1, USP30 block 41.0, USP10 inh 39.4
O=C1C(NS(=O)(=O)Cc2cc(F)cc(F)c2)CCN1c1ccccc1 (centres undefined)	USP17 block 47
Cc1ccc2c(c1)OCC(=O)N2Cc1nc(-c2ccccc2C)no1	none
COc1ccc(-c2cnn(-c3ccc(NC(=O)Nc4cccc(C(F)(F)F)c4)cc3)c2)cc1	USP8 block 31.3 (no result: USP17 block)
CCCNC(=O)[C@H](Cc1ccccc1)NC(=O)N1CCn2c1nc1ccccc12	USP17 block 40, USP30 block 39
Cc1cccc(NC(=O)Nc2ccc(C)n(CC(=O)Nc3ccccc3)c2=O)c1	USP28 inh 40, USP17 block 61, USP30 block 41
COc1ccccc1NC(=O)Cn1cc(C(=O)c2ccc(C)cc2)c(=O)c2cc(Cl)ccc21	USP17 block 60.5, USP10 inh 31.0
COc1ccc(-c2nc3ncccc3o2)cc1NC(=O)COc1ccccc1Cl	none
O=C1CCC(=O)NCCCCCN(O)C(=O)CCC(=O)NCCCCCN(O)C(=O)CCC(=O)NCCCCCN1	USP30 block 44
CCc1ccccc1NC(=O)COc1ccccc1-c1nnc(-c2ccccc2)o1	USP17 block 52.5, USP30 block 38.1
O=C(CSc1nnc(-c2cnccn2)n1Cc1ccco1)Nc1cccc(F)c1	none
Oc1cc(OCc2cccc(C(F)(F)F)c2)ccc1-c1ccn[nH]1	USP28 inh 81, USP17 block 42, USP8 block 75
Cc1ccc(C)c(N(CC(=O)NCCN2CCOCC2)S(=O)(=O)c2ccccc2)c1	none
COc1ccccc1CC(=O)NCc1c(C)nc2sc(C)nn12	none
CCNC(=O)c1cc2cccc3c2n1CCS3	none (no result: USP17 block)
